Experimental data taken from ChEMBL document CHEMBL4513216, “Probing the Open Global Health Chemical Diversity Library for Multistage-Active Starting Points for Next-Generation Antimalarials” (ACS Infect Dis, 2020).
The campaign covered roughly 69,000 compounds. About 8,600 (12%) showed an effect of 50% or more. Only a selection was taken, and strong results are over-represented in it overall.

system: Plasmodium berghei; test: Screen against P. berghei liver stage (PbLuc), transformed with Luciferase, at 10uM; assay type: functional, HepG2; conditions: tested at 10 uM

SMILES | INHIBITION
Cc1ncc2c(n1)CN(Cc1nc(-c3ccsc3)oc1C)CC2 | -4.92%
Cc1nc(CN2CCc3ncnc(-c4ccccc4)c3CC2)cs1 | 6.6%
O=C(c1ccc2c(c1)OCCCO2)N1CCCC(n2ccnc2)C1 (stereo unspecified) | 42%
CC(NCc1nnc2n1CCCC2)C(=O)N1CCc2sccc2C1 (stereo unspecified) | -21.9%
Cc1cc(C)cc(CN2CCN(Cc3cccc(CCN)c3)CC2=O)c1 | 67.7%
CCN(CC)Cc1cc(C(=O)N2CC(C)(C)[C@@](C)(O)C2)c(C)o1 | 35.7%
FC1(F)CCN(Cc2ccncc2)CC12CCN(c1cnccn1)C2 (stereo unspecified) | -13.2%
CCC(CC)C(=O)N1CCC(c2nn(CCN)c3nccnc23)C1 (stereo unspecified) | 41.2%
CN(C)S(=O)(=O)N1C[C@H]2CC[C@@H](C1)N(C/C=C/c1ccc(F)cc1)C2 | 30.7%
c1cnnc(N2CCCC2CNCc2cscn2)c1 (stereo unspecified) | -56.1835%
O=C(Cc1ccsc1)N1C[C@@H]2C[C@@H](c3nnc(C4CC4)o3)O[C@@H]2C1 | 61.8%
c1cnc(OCc2nnc3n2CCN(CC2CCOCC2)C3)nc1 | 6.66%
c1coc(-c2[nH]c3ncccc3c2CN2CCCOCC2)c1 | 50.1%
O=C(c1ccc(F)cc1)N1C[C@H]2CCC[C@@]2(COCc2ccncc2)C1 | 16.8%
CSCC(CCO)Nc1nc(C(F)F)nc2ccccc12 (stereo unspecified) | -49%
Cc1cc(C)cc(N2CCN(Cc3cccc(CCN)c3)CC2=O)c1 | 2.18%

SMILES | INHIBITION
Cn1ccnc1COc1ccc(CN2CCC(C(N)=O)CC2)cc1 | -14.7%
CNS(=O)(=O)CCCN1CCCCCC1c1ccc(C)o1 (stereo unspecified) | 23.3%
COc1cccc(CC2CN(C3CCC3)CCO2)c1 (stereo unspecified) | 25.8%
Cc1ccc(S(N)(=O)=O)cc1C(=O)NC1CCCN(C)C1 (stereo unspecified) | 3.46%
CCc1cccc(NC(=O)CCN2CC=C(c3cnn(C)c3)CC2)c1 | 0.348%
CC[C@@H]1N(CC2CC2)CCC[C@]12CCC(=O)N2 | 65.9%
CC(=O)N(C)CCc1nc(-c2cc(C(N)=O)co2)cs1 | -91.4%
CC1CN(CC(=O)NC2CCCC2)CCN1c1ccc2nncn2n1 (stereo unspecified) | 50.4%
CN(Cc1ccc2c(c1)OCO2)Cc1nc(-c2ccco2)no1 | 15%
CCc1nc(C)ncc1C(=O)N1CC(C)CN(C)c2ccccc21 (stereo unspecified) | 57.8%
CCOC(=O)C1CCN(c2nccc(-n3nc(C)cc3C)n2)CC1 | -79.8%
COCC1c2nnn(C)c2CCN1C(=O)c1ccc(OC)c(F)c1 (stereo unspecified) | 44.8%
COc1ccc2nnc(C(=O)NC3CCCC3)nc2c1 | -65.8%
Cc1ccc(NS(=O)(=O)c2cnn(-c3ccccc3)c2)c(C(=O)O)c1 | 22.5%
Cn1ccnc1C(O)c1ccccc1N1CCN(CC2CCCC2)CC1 (stereo unspecified) | 13%
